From PubChem BioAssay AID743446 (Broad Institute, 2014)
Results with a measured potency or affinity are listed apart. A number with no mark means an inactive call. The rule behind the calls is not given here.

Assay: viability loss in HEK293 cells – cell-based, plate reader, cherry-picked samples, cytotoxicity control, dose response (AID 743446)
Conditions: hits give low values; at 26 µM unless noted

| SMILES | max activity |
| --- | --- |
| c1ccc(COc2ccc(OCCCN3CCCC3)cc2)cc1 | -13.8% [at 0.05 µM] |
| Cc1cc(Cl)ccc1OCCCC(=O)Nc1cc(S(=O)(=O)N2CCOCC2)ccc1N1CCOCC1 | -21.8% [at 0.1 µM] |
| O=C(CN1C(=O)c2ccccc2S1(=O)=O)c1ccccc1F | 74.6% |
| O=C(O)c1ccc(-c2noc(-c3ccccc3Cl)n2)cc1 | -20.2% [at 6 µM] |
| C[C@@H]1CN([C@H](C)CO)C(=O)c2cc(NC(=O)Nc3cccc4ccccc34)ccc2O[C@@H]1CN(C)C(=O)Nc1ccccc1 | 29.1% [at 0.8 µM] |
| COc1ccc(-c2nc(N)n(C(=O)c3cccs3)n2)cc1 | 49.5% |
| COc1ccc(-n2cc(C(=O)c3ccccc3O)cn2)cc1 | 69.9% [at 3 µM] |
| O=C(NCCc1ccccc1)c1ccc2c(c1)OCCO2 | 15.3% [at 0.195 µM] |
| O=C(COc1ccc2ccccc2c1)Nc1nccs1 | 38.6% [at 0.195 µM] |
| COc1ccc2c3c([nH]c2c1)[C@H](CO)N(C(C)=O)CC31CCN(C(=O)CN2CCOCC2)CC1 | 11.8% [at 0.38 µM] |
| CC(C)(C)c1ccc(C(=O)NCCOc2ccccc2F)cc1 | 23.5% |
| CC(C)c1ccc(NC(=O)N2CCN(S(=O)(=O)c3ccccc3)CC2)cc1 | 17.9% [at 0.38 µM] |
| OC1CCC(Nc2ccn3nc(-c4cccc(OCc5ccccc5)c4)cc3n2)CC1 (centres undefined) | -14.9% [at 12 µM] |
| O=C(O)c1ccc(N/N=C/c2ccc3ncccc3c2)cc1 | 14.9% [at 12 µM] |
| COc1ccc(C(=O)Nc2nnc(SCC(=O)NCc3ccco3)s2)c(OC)c1 | 15% |
| c1ccc(COc2cccc(-c3cc4nc(NCCCn5ccnc5)ccn4n3)c2)cc1 | 48.7% [at 0.195 µM] |
| COc1ccc(C(=O)Nc2ccc3ccccc3n2)c(OC)c1OC | -6.81% [at 0.1 µM] |
| C=CCn1c(SCC(=O)Nc2ncc(Cc3ccc(C)c(Cl)c3)s2)nnc1-c1ccncc1 | -6.05% [at 3 µM] |
| CCCNC(=O)Nc1ccc2c(c1)C(=O)N(C)C[C@H](OC)[C@H](C)CN(Cc1ccc(-c3ccccn3)cc1)[C@@H](C)CO2 | 32.1% [at 0.75 µM] |
| COc1ccc(Cl)cc1C(=O)Nc1nc2ccccc2[nH]1 | 69.4% [at 0.195 µM] |

| SMILES | max activity |
| --- | --- |
| Cc1ccc(-c2noc(-c3cccs3)n2)cc1 | 22.5% [at 12 µM] |
| COc1ccc(S(=O)(=O)N(C)C[C@@H]2OCc3cnnn3CCCC(=O)N([C@@H](C)CO)C[C@H]2C)cc1 | 0% [setting not given] |
| O=C(Nc1cc(S(=O)(=O)Nc2ccccc2Cl)ccc1O)c1ccc(F)cc1F | -13.9% [at 0.8 µM] |
| COc1ccc(-n2sc3ccc(F)cc3c2=O)cc1 | -22.4% [at 0.05 µM] |
| O=C(Nc1ccc(Cl)cc1)Nc1cccc(C(=O)O)c1 | -10.1% |
| CC1CN(C(=O)c2cccc(S(=O)(=O)Nc3cc(Cl)ccc3Cl)c2)CC(C)O1 (centres undefined) | 5.34% |
| O=C(Nc1ccc(N2CCOCC2)c(S(=O)(=O)Nc2ccccc2Cl)c1)c1ccc(F)cc1 | -18.2% [at 0.1 µM] |
| O=C(c1ccccc1)N1CCSc2sccc2C1=O | 36.7% |
| COc1ccc(CC(=O)Nc2cccc(-c3nnc(-c4cccc(C)c4)o3)c2)cc1OC | -27% |
| Oc1ccc(-c2csc(-c3cccnc3)n2)c(O)c1 | -34.3% |
| O=C(c1ccc(F)cc1)N1CC(=O)N2[C@@H](CO)[C@@H](c3ccc(C#CC4CCCC4)cc3)[C@@H]2C1 | 32.7% [at 6 µM] |
| COc1ccc(S(=O)(=O)N2CCCCN3[C@H](CO)[C@H](c4ccc(-c5cccnc5)cc4)[C@@H]3C2)cc1 | -10.9% [at 12 µM] |
| Cc1ccccc1N=CC1=C(O)c2ccccc2C1=O | 12.1% [at 0.05 µM] |
| O=C1OCCC1Sc1nnc(-c2ccc(Cl)cc2Cl)o1 (centres undefined) | 7.96% [at 0.8 µM] |
| O=C(CN1C(=O)c2ccccc2S1(=O)=O)c1ccc(F)cc1 | 63.1% |
| CN(C)c1ccc(C2NC(=O)c3ccccc3N2)cc1 (centres undefined) | 20.5% [at 0.1 µM] |
| CC(=O)Nc1ccc(S(=O)(=O)c2ccnc3cc(Cl)ccc23)cc1 | -26.3% [at 12 µM] |
| Cc1ccc2nc(CSc3nc(C)ccc3C#N)[nH]c2c1 | -29.6% [at 1.6 µM] |
| Cc1ccc(C(=O)NC2CCCCCCC2)c(Cl)c1 | -18.7% [at 0.38 µM] |
